# Screening results from PubChem.
# The entries come from a sample that favours hits as a whole.
# AMA1 RON2 block – inhibitors of Plasmodium falciparum AMA1-RON2 interaction; AlphaScreen AMA1-biotinylated RON2 peptide binding; Potency, µM (top dose mostly 58.2 µM), without a hit: at the top dose activity change, negative = inhibition, hits mostly inhibitors; 360,000 compounds, 0.2% hits; active = well fitted inhibition curve with a large enough effect; inconclusive = small, poorly fitted or top-dose-only effect; inactive = no such curve, though single readings can be large or run the other way;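 also: potency is read from the fitted curve at half-maximal effect; 0% = vehicle wells and -100% = peptide control; nearly all actives have a fitted effect of over 45% in size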
#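 AMA1 (3D7) with his tag at 25 nM final met compounds first, then biotinylated RON2 peptide at 25 nM; detection used donor plus acceptor beads, 10 µg/mL apiece, read by AlphaScreen after 30 min at room temperature.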
# CHX counter – counter-screen hit for Shiga toxin inhibitors, cycloheximide; cell reporter, cycloheximide protein synthesis inhibition counterscreen; max response, %; 300,000 compounds, 12% hits; in the data active = max response mostly above about 13%, no sharp cut-off; inactive = mostly below about 14%; also: read at 38.3 µM for the half of the compounds with a filed dose; 0% is about no effect
# Shiga inhibitor – Shiga toxin inhibition; inhibition, % at 38.7 µM; 290,000 compounds, 9.2% hits; AID 2315; Vero cells, Shiga toxin protein synthesis inhibition reporter; in the data active = inhibition mostly above about 28%, no sharp cut-off; inactive = mostly below about 43%; also: 0% is about no effect
# Lassa entry inh – Lassa virus entry inhibition. Potency, µM (titrated, usually from 37.9 µM), for the others: top-dose activity change, negative = inhibition, usual class: inhibitors. Lassa virus pseudotype entry inhibition, cell reporter. 300,000 compounds, 1.2% hits. AID 540256; calls by dose curve; tested in HEK293 cells; also: potency is read from the fitted curve at half-maximal effect; % is scaled to controls: 0 for no effect and ±100 for the full control effect; nearly all actives have a fitted effect of over 50% in size
# MARV entry inh – Marburg virus entry inhibition; 300,000 compounds, 1.8% hits; Marburg virus pseudotyped entry inhibition, cell reporter; AID 540276; Potency, µM (top dose mostly 37.8 µM), without a hit: top-dose activity change, negative = inhibition, actives largely listed as inhibitors; calls by dose curve; tested in HEK293 cells; also: potency is read from the fitted curve at half-maximal effect; % is scaled to controls: 0 for no effect and ±100 for the full control effect
# * marks the source's active call; other numbers are inactive results; i = inactive; ? = inconclusive; nt = no result shown; + = active, no number; [ ] = dose if it differs, or a comment.
SMILES,AMA1 RON2 block,CHX counter,Shiga inhibitor,Lassa entry inh,MARV entry inh
COc1ccc(/C=C/C(=O)Nc2ccccc2F)cc1S(=O)(=O)N1CCOCC1,-1%,nt,nt,?,?
O=C(Nc1cccc(Cl)c1)c1ccc2ncsc2c1,0%,44*,90*,nt,nt
CCOC(=O)c1cnc(NCc2ccccc2OC)c2ccccc12,nt,nt,nt,6%[46.1 µM],nt
Cc1ccccc1OCCNC(=O)/C=C/c1ccccc1,-6%,19,24*,7%,21%
CC(=O)Nc1cc(-c2ccc(F)cc2)[nH]n1,4%,24*,129,10%,3%[46.1 µM]
COc1cccc2c1C1(CCCCC1)CC2NC(=O)C(F)(F)F (stereo not given),nt,nt,nt,nt,-15%[14.2 µM]
COc1ccc(-c2cc(=O)oc3c(C)c(OCC(=O)Nc4cccnc4)ccc23)cc1,-4%,11,-2,nt,nt
CCOc1ccc2nc(NC(=O)C3=NN(c4ccccc4)C(=O)CC3)sc2c1,12%,30*,55,nt,nt
Cc1c(-c2ccc(Cl)cc2)c(=O)oc2c(CN3CCN(C)CC3)c(O)ccc12,nt,nt,nt,21%[46.1 µM],nt
CC(=O)c1ccc(Nc2nc(C)cc(C)n2)cc1,-11%,28*,95,2%,10%
Cc1cc(C(=O)CSc2nc3ccccc3[nH]2)c(C)n1CC1CCCO1 (stereo not given),-4%,21,90,7.9µM*,?
Oc1ccc2ccccc2c1N=Nc1ccccn1,10µM*,15,18,8.9µM*,?
Cc1ccccc1-c1noc(CSc2nc(-c3ccc(F)cc3)cc(=O)[nH]2)n1,nt,nt,nt,-2%[46.1 µM],nt
CC(C)Oc1ccc(CNC(=O)C2CCN(C(=O)N3CCOc4ccc(Cl)cc43)CC2)cc1,nt,nt,nt,-6%[46.1 µM],nt
Cc1cc2ccccc2n1CCNC(=O)c1ccccc1,-6%,15*,24,7.9µM*,?
Cc1ccsc1/C=N/NC(=O)Cc1ccc(Cl)cc1,24%,9,19,nt,nt
O=C(O)/C=C\C(=O)Nc1ccccc1C(=O)NC1CCCCC1,-4%,42*,65*,15%,?
Cc1nc(Cl)c(C#N)cc1-c1ccccc1,8%,10,-11,-6%,-11%
Oc1c(C=Nc2cccnc2)sc2ccccc12,2%,50*,95*,-1%,17%
O=C(CN1C(=O)S/C(=C/c2ccc(N3CCOCC3)cc2)C1=O)N1CCOCC1,8%,17*,36*,1%,?
COc1ccc(-c2cn(Cc3cccc(OC)c3)nn2)cc1,11%,29*,82*,nt,nt
O=[N+]([O-])c1ccc(Oc2cccnc2)c([N+](=O)[O-])c1,6%,nt,nt,?,7.9µM*
COc1ccc(N2CCN(C(=O)c3cn(C)c(=O)c4c3c3ccccc3n4C)CC2)cc1,-28%,-2,14,-2%,-7%
Cc1ccc2oc(C(=O)N(Cc3ccc(N(C)C)cc3)C3CCS(=O)(=O)C3)c(C)c2c1 (stereo not given),28µM*,16*,16,?,?
Cc1cc(C)cc(N2C(=O)CSC23C(=O)N(CC(=O)Nc2ccc(F)cc2F)c2ccccc23)c1 (stereo not given),nt,nt,nt,-8%[46.1 µM],nt
SMILES,AMA1 RON2 block,CHX counter,Shiga inhibitor,Lassa entry inh,MARV entry inh
CCOC(=O)c1ccn(CSc2c(F)c(F)cc(F)c2F)n1,-7%,nt,nt,nt,nt
COc1ccc([C@]23Cc4cc(C#N)ccc4C(O2)c2c(cc(C)n(-c4ccccc4)c2=O)O3)cc1,nt,-3,i,nt,nt
CC12CCC(=O)C=C1CCC1C2CCC2(C)C1CC1C3C(=O)N(Cc4ccccc4)C(=O)C3CC(=O)C12 (stereo not given),-2%,nt,nt,3%[46.1 µM],?
CCOC(=O)c1ccc(-n2ncc(C(=O)OCC)c2N)cc1,-6%,21*,34,-7%,?
COc1ccc(NC(=O)CSc2ccccn2)cc1OC,4%,19,29,1%,-4%
CCN1CCN(Cc2ccc(OC(F)(F)F)cc2)CC1,-9%,-1,-5,-14%,13%
CC1CCN(C(=O)Cn2cc(SCC(=O)NCc3ccccc3Cl)c3ccccc32)CC1,nt,nt,nt,14%[46.1 µM],nt
CCOC(=O)c1cccc(NC(=O)c2cncc(Br)c2)c1,12%,41*,46*,-13%,6%
Cc1ccc(S(=O)(=O)NCC(=O)N/N=C/c2ccccc2O)cc1,66%,-4,11,7.3µM*,?
Cc1ccc2nc(-c3ccc(NC(=O)CSc4nccc(=O)[nH]4)cc3)sc2c1,0%,37*,117*,?,?
CN(C)c1ccc(/C=N/NC(=O)c2ccc(Cl)cc2)cc1,21%,2,18*,-26%,-14%
COc1ccccc1NC(=O)CC1Sc2ccc(C(F)(F)F)cc2NC1=O (stereo not given),nt,nt,nt,-5%[46.1 µM],nt
COc1ccc(OCC(=O)NC2CC(=O)N(c3ccc4c(c3)OCCO4)C2)cc1 (stereo not given),nt,nt,nt,11%[46.1 µM],nt
O=C(Nc1ccc(Cl)cc1)Nc1ccccc1C(=O)O,-13%,23*,35,?,?
COC(=O)N1CCN(C(=O)Cc2ccc(Cl)c(Cl)c2)C(CN2CCCC2)C1 (stereo not given),nt,1,-5,?,11µM*
CCc1cccc(C)c1NC(=O)Cn1ccn(-c2ccc(F)cc2)c(=O)c1=O,nt,nt,nt,3%[46.1 µM],nt
O=C(NC1CCCCC1)N1CCC(c2nc(-c3ccc(S(=O)(=O)N4CCCC4)cc3)no2)CC1,2%,-3,-16,10µM*,-3%
N#C/C(=C\c1c[nH]c2ccc(Br)cc12)c1ccccn1,6%,13,22,?,13µM*
C[C@@H](c1ccccc1)N1C(=O)[C@@H]2[C@H]3[C@H](O)[C@H](O)CC(=NNC(=O)OCc4ccccc4)[C@@H]3CC[C@H]2C1=O,nt,nt,nt,nt,-18%[14.2 µM]
COc1ccc(CCC(=O)OCC(=O)Nc2ccccc2)cc1,-7%,20*,68,0%[46.1 µM],?
COc1ccc(/C=C/C(=O)c2ccoc2)cc1,-15%,42*,89*,-4%,-1%
O=C(O)c1ccc(N/N=C/c2ccc(OC(=O)c3cccc(Cl)c3)cc2)cc1,-10%,37*,75*,nt,nt
CCn1ccnc1CNC(=O)c1ccc2oc(CCCc3ccccc3)nc2c1,11%,19*,32*,nt,nt
COc1ccc(-c2nn(-c3ccccc3)cc2/C=N/Nc2cccc(C(=O)O)c2)cc1,4%,56*,108*,-21%,-14%
O=C(N1CCN(c2ccccn2)CC1)C(Cl)(Cl)Cl,2%,28*,34*,7%,3%
SMILES,AMA1 RON2 block,CHX counter,Shiga inhibitor,Lassa entry inh,MARV entry inh
CCCOC(=O)/C(=C\C=C\c1ccco1)NC(=O)c1ccccc1,2%,51*,115*,9%,11%[46.1 µM]
Cc1ccc(C)c(N2CCN(c3ncccc3[N+](=O)[O-])CC2)c1,?,-3,-11,?,2.5µM*
O=c1c2ccc(Cl)cc2nc(-c2cccc(C(F)(F)F)c2)n1O,54%,8,-3,2.5µM*,?
O=C(CSc1nnc(Nc2ccccc2F)s1)Nc1cccc(S(=O)(=O)N2CCCCC2)c1,-1%,42*,75*,?,?
Cc1ccc(OCC(=O)c2ccc3c(c2)CCCC3)cc1C,99%,36*,92*,-2%,0%
Nc1ccc2oc(-c3ccccc3Cl)cc(=O)c2c1O,-4%,50*,43*,2%,-5%
